# Test results as given in article PMC4336329 (PLoS ONE, 2015).
# The whole screen tested about 310,000 compounds, of which about 14,000 (4.5%) showed an effect of 50% or more. The effect is printed as a negative number. The sample holds strong results, similar compounds and a random draw of the others, so the mix is not that of the screen.
# Molecular target: human ether-à-go-go-related gene (hERG) potassium channel (human, UniProt Q12809)
# Experiment: primary screen, population patch clamp on CHO cells stably expressing hERG; higher = less effect of the substance
# 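Further: peak tail current of the secondary pulse compared with the same well before compound.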
# Chain of human ether-à-go-go-related gene (hERG) potassium channel (Q12809 whole entry, looked up): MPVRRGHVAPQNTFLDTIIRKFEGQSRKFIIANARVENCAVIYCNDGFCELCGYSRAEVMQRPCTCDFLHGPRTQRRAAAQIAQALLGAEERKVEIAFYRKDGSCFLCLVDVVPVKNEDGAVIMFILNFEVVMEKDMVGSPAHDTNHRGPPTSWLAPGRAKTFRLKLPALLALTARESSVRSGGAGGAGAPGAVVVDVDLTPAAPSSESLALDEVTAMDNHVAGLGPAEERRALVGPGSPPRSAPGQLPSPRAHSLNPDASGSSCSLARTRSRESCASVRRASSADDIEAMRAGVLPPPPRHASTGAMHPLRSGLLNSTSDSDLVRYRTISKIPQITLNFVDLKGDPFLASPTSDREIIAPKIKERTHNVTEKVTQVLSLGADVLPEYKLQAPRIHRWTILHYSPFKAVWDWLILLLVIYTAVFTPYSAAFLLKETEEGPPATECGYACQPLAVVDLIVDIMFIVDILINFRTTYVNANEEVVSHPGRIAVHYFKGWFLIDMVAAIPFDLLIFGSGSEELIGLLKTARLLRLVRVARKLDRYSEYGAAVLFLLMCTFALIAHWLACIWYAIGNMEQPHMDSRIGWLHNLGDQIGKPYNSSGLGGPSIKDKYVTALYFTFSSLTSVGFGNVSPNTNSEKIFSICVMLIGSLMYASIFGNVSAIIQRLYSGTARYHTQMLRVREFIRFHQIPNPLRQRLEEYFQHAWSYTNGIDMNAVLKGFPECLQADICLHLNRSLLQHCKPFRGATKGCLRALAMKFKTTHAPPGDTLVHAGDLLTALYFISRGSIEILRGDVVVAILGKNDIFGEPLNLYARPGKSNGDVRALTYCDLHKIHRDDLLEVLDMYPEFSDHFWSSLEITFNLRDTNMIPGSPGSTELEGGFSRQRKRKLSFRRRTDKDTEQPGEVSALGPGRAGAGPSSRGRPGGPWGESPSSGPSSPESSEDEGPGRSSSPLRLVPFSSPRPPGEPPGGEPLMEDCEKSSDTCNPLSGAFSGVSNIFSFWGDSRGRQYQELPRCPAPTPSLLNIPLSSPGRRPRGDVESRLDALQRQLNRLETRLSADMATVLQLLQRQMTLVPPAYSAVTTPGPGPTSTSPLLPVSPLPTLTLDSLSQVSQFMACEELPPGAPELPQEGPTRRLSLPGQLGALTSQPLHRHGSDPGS
row,Structure (SMILES),"hERG current change (%, negative = inhibition) at 10uM [%]"
1,COc1ccc(CNc2ccc(Cl)cc2)cc1Cn1ccnc1,-20.3
2,O=c1[nH]c(=O)n(C2CCCCC2)c(O)c1/C=N/N1CCCCC1c1cccnc1 (centres unmarked),-13.6
3,CCCCOc1ccc(-c2c(C(=O)Nc3ccccc3)c(C)[nH]c(=S)c2C#N)cc1,12.1
4,CCO[C@@H]1OC(C(=O)N2CCOCC2)=C[C@H](c2cn(C(C)=O)c3ccccc23)[C@H]1CCCO,-20.3
5,O=C(Nc1ccccc1N1CCOCC1)c1ccc(F)c(S(=O)(=O)N2CCOCC2)c1,-12.6
6,COc1ccc(CCN(Cc2cccs2)S(=O)(=O)c2ccc(-n3cnnn3)c(OC)c2)cc1OC,10.4
7,CCOC(=O)C1CCN(C(=O)C2CCC(=O)N(CC3CCCCC3)C2)CC1 (centres unmarked),0.313
8,Cc1cc(NC(=O)c2ccccc2)n(-c2ccccc2)n1,30.8
9,O=C(Cc1ccc(F)cc1)OCC(=O)c1cc2ccccc2o1,-2.43
10,CCN1CCN(c2ncnc3sc(C(=O)Nc4ccccc4F)c(C)c23)CC1,-67
11,COc1ccc(/C=C2/SC(=O)N(CCNC(=O)C3CCCN3C(=O)c3cccs3)C2=O)cc1 (centres unmarked),-22.8
12,CCOc1ccccc1NC(=O)CN1C(=O)C(=O)N(Cc2ccco2)C1=O,8.17
13,O/N=C/c1ccnc(SCc2ccccc2)n1,-12.1
14,NC(=O)c1sc2nc3c(cc2c1N)CCC3,8.92
15,CCN1C(=O)CC(N2CCN(c3cccc(OC)c3)CC2)C1=O (centres unmarked),14.1
16,Cc1cc(NC(=O)CSc2nc(-c3ccc(Cl)cc3)cs2)no1,-5.45
17,O=C(CSc1nnc(-c2ccc(O)cc2)n1Cc1ccccc1)NNC(=O)c1ccc(Br)cc1,-4.24
18,O=[N+]([O-])c1ccc(/C=N/Nc2cc(Cl)nc(-c3ccccc3)n2)cc1,2.34
19,Cc1cc(NC(=O)c2cnn3cccnc23)no1,-0.805
20,COc1ccccc1C1CC(c2ccc(Cl)cc2Cl)Nc2nc(N)nn21 (centres unmarked),-44.7
21,Cc1nc2c(-c3ccccc3)c(C)nn2c(C)c1CCC(=O)NCc1ccco1,-29.9

row,Structure (SMILES),"hERG current change (%, negative = inhibition) at 10uM [%]"
1,O=C(COC(=O)c1nc(Cl)ccc1Cl)Nc1ccc2c(c1)OCO2,-3.62
2,CSc1ccc(COC(=O)CCS(=O)(=O)c2ccc(C)cc2)cc1,-9.83
3,CCOc1ccc(C(=O)N[C@H](C(=O)Nc2ccccc2OC)C(C)C)cc1,-28.7
4,CC(C)(C)n1nnnc1C(c1ccc2ncccc2c1)N1CCSCC1 (centres unmarked),-18.1
5,CCOC(=O)C1(CCc2ccccc2)CCN(C(=O)c2cc(C)nc(C)n2)CC1,-11
6,Oc1cc2c(cc1CN1CCc3ccccc3C1)OCO2,-0.697
7,CCN1CCN(CCCN(Cc2ccco2)C(=S)Nc2cc(Cl)ccc2C)CC1,-61.9
8,O=C(NCC(O)c1ccc([N+](=O)[O-])cc1)c1cccc(S(=O)(=O)N2CCCC2)c1 (centres unmarked),-66.8
9,CN(C)c1ccc(-c2nnc(SCC3CCCO3)n2C)cc1 (centres unmarked),5.24
10,CN1CCN(C(=O)c2ccc(OCCOc3ccccc3)cc2)CC1,-9.69
11,CC(=O)Nc1ccc(N(C(=O)CNC(=O)c2ccco2)C(C(=O)NC2CCCC2)c2ccco2)cc1 (centres unmarked),3.72
12,O=C(N/C(=C/c1cccs1)C(=O)N1CCCC1)c1ccccc1,6.44
13,CN(C)S(=O)(=O)c1ccc(N2CCCC2)c(C(=O)Nc2nc3ccc(F)cc3s2)c1,-37.1
14,Cc1ccc(NC(=O)CCN2C(=O)C3C4CCC(C4)C3C2=O)cc1[N+](=O)[O-] (centres unmarked),-0.749
15,COc1ccc(N2CCN(CC(O)COc3ccc(C)cc3C)CC2)cc1.Cl (centres unmarked),-67.8
16,CC(C)Cc1nc2oc3c(NCC(C)O)ncnc3c2c2c1CCCC2 (centres unmarked),-7.54
17,CCOC(=O)C1=C(c2ccc(O)cc2)NC(=O)NC1C (centres unmarked),9.47
18,CC1CN(CCOc2ccccc2-c2ccccc2)CC(C)O1.O=C(O)C(=O)O (centres unmarked),-9.99
19,O=C(CN(C1CCCCC1)S(=O)(=O)c1ccc(Br)cc1)NCc1ccncc1,-72.9
20,O=[N+]([O-])c1cccc(CN2CCC(Cc3ccccc3)CC2)c1,-31.4
21,CCC(C)(C)n1nnnc1C(c1ccc(OC)cc1)N1CCN(C(=O)c2ccco2)CC1 (centres unmarked),-41.6

row,Structure (SMILES),"hERG current change (%, negative = inhibition) at 10uM [%]"
1,CCNc1nc(NC(C)C)nc(N2CC(=O)N(CC(=O)OCC)C2=N)n1,-13.9
2,CC1(C(=O)NCCCN2CCOCC2)Oc2cccnc2NC1=O (centres unmarked),13.2
3,O=C(CCCn1c(SCC(=O)NCC2CCCO2)nc2ccccc2c1=O)NCc1ccccc1 (centres unmarked),-29.6
4,CC(C)CC(NC(=O)CCCNC(=O)CCC(=O)OC1O[C@H]2OC3(C)CC[C@H]4[C@H](C)CCC(C1C)C24OO3)C(=O)O (some centres unmarked),1.34
5,COc1ccc(CCC(=O)N2CCN(S(=O)(=O)c3ccc(OC)cc3)CC2)cc1,-8.45
6,CN1CCN(C(=O)c2ccc3c(c2)N(Cc2cccc(Cl)c2)C(=O)c2ccccc2S3(=O)=O)CC1,10.8
7,O=C(Nc1cccc(Cl)c1)Nc1nnc(-c2ccccc2)o1,3.18
8,O=C(c1ccccc1O)N1CCOCC1,3.51
9,CN(C)NC1=CC(=[N+]2CCCC2)CC(C)(C)C1.[I-],14.6
10,CC1CCN(C(=O)CN(C2CCCCC2)S(C)(=O)=O)CC1,1.15
11,CC(C)(Oc1ccc(Cl)cc1)C(=O)N(Cc1ccccc1)c1ccccn1,-7.15
12,CC(C)Oc1cccc(C(=O)C2CCCN(Cc3ccc4nonc4c3)C2)c1 (centres unmarked),-1.53
13,COCCNC(=O)CSc1nc2ccccc2c(=O)n1CCC(=O)N1CCN(c2ccccc2)CC1,-35
14,CCOC(=O)N1CCN(c2ccnc3cc(Cl)ccc23)CC1,-66
15,Cc1sc(NC(=O)c2sc3nc4c(C)cccc4cc3c2N)c(C#N)c1C,8.29
16,Cc1cc(C)cc(NC(=O)COC(=O)CN=C2NS(=O)(=O)c3ccccc32)c1,15.6
17,COC(CNC(=O)CNC(=S)N(CCCN1CCOCC1)Cc1cccs1)OC,6.42
18,CC(=O)Nc1ccc(S(=O)(=O)NC2=C(N3CCN(C)CC3)C(=O)c3ccccc3C2=O)cc1,-0.763
19,COc1ccc(CN2CCN(CCCc3ccccc3)CC2)c(OC)c1,-76.6
20,O=C(CC1C(=O)NCCN1Cc1ccoc1)NCc1cccc(OC(F)(F)F)c1 (centres unmarked),1.19
21,COc1ccc(C(=O)NC2CCC(O)CC2)cc1S(=O)(=O)NCc1ccc(Cl)cc1 (centres unmarked),-6.07

row,Structure (SMILES),"hERG current change (%, negative = inhibition) at 10uM [%]"
1,Cc1cc(Cl)ccc1OCC(=O)NNC(=O)C1CSC2(C)CCC(=O)N12 (centres unmarked),-18.5
2,O=C(COC(=O)c1cc(-c2ccccc2)nc2ccccc12)Nc1ccc2c(c1)OCO2,10.7
3,CCN(CC)CCCNC(=O)Cn1cnc2ccc(S(=O)(=O)N3CCC(C)CC3)cc2c1=O,-0.31
4,OCC1(Cc2cccc(F)c2)CCN(Cc2ccc3cccc(F)c3n2)CC1,-64.7
5,CCN(CC)CCCC(C)NC(=O)c1cccc(S(=O)(=O)N2CCc3ccccc32)c1.Cl (centres unmarked),-58.5
6,COc1ccccc1C(=O)NCCC(=O)N1CCCCCCC1,4.61
7,Cc1cc(Cl)ccc1N(CC(=O)NCc1ccccc1)S(C)(=O)=O,-1.12
8,COc1ccc(S(=O)(=O)N2CCC(C(=O)NCCC3=CCCCC3)CC2)cc1C,-56.2
9,Cn1c(=O)c2c(ncn2CC(=O)N(Cc2ccccc2)c2ccccn2)n(C)c1=O,-50.7
10,Cc1cccc(NC(=O)Cn2cnc3c(cnn3-c3ccc(F)cc3)c2=O)c1C,2.99
11,Cc1ccn2c(=O)nc(SCC(=O)c3ccc(Cl)cc3)nc2c1,-31.2
12,O=C(CN(c1cccc([N+](=O)[O-])c1)S(=O)(=O)c1ccccc1)NCc1ccccc1,-68.5
13,CCOc1ccc(C(=O)N2CCN(c3cnn(-c4ccccc4)c(=O)c3Cl)CC2)cc1,-77.8
14,C/C=C/c1ccc(OCC(=O)Nc2cc(OC)c(OC)c(OC)c2)c(OC)c1,-3.16
15,CCOc1ccc(C(=O)NC2CCN(CC(=O)NCc3ccccc3)CC2)cc1,-29.3
16,CC1=NN(C(=O)c2ccc(Cn3nc(C)c([N+](=O)[O-])c3C)o2)C(O)(C(F)(F)F)C1 (centres unmarked),-52.8
17,O=C(/C=C/c1ccccc1[N+](=O)[O-])Nc1ccccc1,10.1
18,CCN(CC)S(=O)(=O)c1ccc(S(=O)(=O)N2CCC(C(=O)NC3CCN(Cc4ccccc4)CC3)CC2)cc1,14.8
19,Cc1ccc(NC(=O)C2CCN(S(C)(=O)=O)CC2)cc1C,3.29
20,COCCNC(=O)CCn1nc(-c2ccc(Cl)cc2)ccc1=O,-30.2
